# Measured values: PubChem BioAssay (Tox21)
# Records with an inconclusive call do not appear. Where a call stands in place of a potency, no number is given. Values without a mark were called inactive. Active and inactive are the calls of the source. Calls come from the whole dose curve; as a rule, active = well fitted cell-killing curve with a large enough effect in the repeat runs; inconclusive = weak or mixed curves, or effect the other way; inactive = no such curve, though single readings can be large or run the other way.
# Experiment: qHTS assay to identify small molecule antagonists of the retinoid-related orphan receptor gamma (ROR-gamma) signaling pathway - cell viability counter screen (AID 1159520); note: nearly all actives have a fitted effect of over 50% in size
# Conditions: Tet-on RORgamma CHO cells viability, ATP luminescence, 16 h; series mostly up to 92.4 µM; activity, negative = cytotoxicity: at the top concentration
# Excerpt: U.S. Tox21 Program National Center for Advancing Translational Sciences [NCATS] NIH Chemical Genomics Center [NCGC] U.S. Environmental Protection Agency [EPA] National Institutes of Environmental Health Sciences [NIEHS] National Toxicology Program [NTP] U.S. Food and Drug Administration [FDA] Tox21 Assay Overview: Nuclear steroid hormone receptors are involved in many biological processes including inflammatory responses, cell proliferation, and apoptosis. Environmental factors or compounds disrupting these nuclear receptor pathways and gene expression may promote susceptibility to immunotoxicants and autoimmune diseases. One important group of these expression factors are the retinoid-related orphan receptors. To assess compounds that may interfere with the retinoid-related orphan receptor gamma (ROR-gamma) transcription factor, a cell-based luciferase assay was used. The CHO cell-based assay utilizes a TET-inducible ROR expression factor and ROR response element-LUC reporter gene. Reporter gene activity was induced using Doxycycline Hyclate and measured after 16 hr incubation. Tet-on ROR gamma CHO cells were used to screen against the Tox21 10K compound library for cytotoxicity by measuring the viability of the cells based on the quantitation of the ATP.
# Tox21 Assay Protocol Summary: Tet-on ROR gamma CHO cells were dispensed at 1,000 cells in 4 uL of culture medium per well into white wall/solid bottom 1536-well plates using a Multidrop Combi (Thermo Scientific, Waltham, MA) dispenser. Following incubation at 37 C and 5% CO2 for 4 hr, 23 nL of compounds dissolved in DMSO, positive controls or DMSO only were transferred by a Pintool station (Kalypsys, San Diego, CA) and after 2 hr incubation at 37 C, one ul of 1 uM (final concentration) of Doxycycline Hyclate was added to all the wells by using a Flying Reagent Dispenser (FRD) (Aurora Discovery, San Diego, CA). After 16 hr incubation at 37 C and 5% CO2, 5 uL of CellTiter-Glo reagent (Promega Corporation, Madison, WI) was added to each assay plate using FRD. After 30 min incubation at room temperature, luminescence was quantified on a ViewLux plate reader (Perkin Elmer, Waltham, MA).
SMILES,Potency,"activity, negative = cytotoxicity [%]"
CC(Oc1ccc(Cl)cc1Cl)C(=O)O (stereo not given),inactive,
O=c1ccc(=O)[nH][nH]1,inactive,
CC(Br)C(=O)O (stereo not given),inactive,
OC(O)C(Cl)(Cl)Cl,inactive,
Cc1cc(Cl)ccc1O,inactive,
Cc1ccc([N+](=O)[O-])cc1C,inactive,
CCN(CC)c1ccccc1,inactive,
Cc1ccccc1O,inactive,
c1ccc2c(c1)Oc1ccccc1O2,inactive,
CC(C)(C)OOC(C)(C)C,inactive,
O=C1CCCN1,inactive,
CC(C#N)CCC#N (stereo not given),inactive,
CCN(CC)CCO,inactive,
c1ccc(-c2ccccc2)cc1,inactive,
ClCCBr,inactive,
Nc1ccc(Br)cc1,inactive,
CCOP(=S)(OCC)Oc1cnc2ccccc2n1,inactive,
NCC(O)c1ccc(O)cc1 (stereo not given),inactive,
Nc1c(Cl)c(Cl)nc(C(=O)O)c1Cl,inactive,
c1ccc2c(c1)oc1ccccc12,inactive,

SMILES,Potency,"activity, negative = cytotoxicity [%]"
Cn1cc(-c2ccccc2)c(=O)c(-c2cccc(C(F)(F)F)c2)c1,inactive,
CC(C)OC(=O)Nc1cccc(Cl)c1,inactive,
CC(C)(C)C(O)(CCc1ccc(Cl)cc1)Cn1cncn1 (stereo not given),inactive,
Clc1ccc(Cl)cc1,inactive,
CC(C)N1C(=O)c2ccccc2NS1(=O)=O,inactive,
CN(C)[C@@H]1C(=O)C(C(N)=O)=C(O)[C@@]2(O)C(=O)C3=C(O)c4c(O)cccc4[C@@](C)(O)[C@H]3C[C@@H]12,inactive,
CON(C)C(=O)Nc1ccc(Cl)c(Cl)c1,inactive,
CCCCN(CC)C(=O)SCCC,inactive,
[N-]=[N+]=[N-],inactive,
CCC[N+](=O)[O-],,11.4
CCC12COCN1COC2,inactive,
Cc1cccc([N+](=O)[O-])c1,inactive,
CN(C)CCO,inactive,
CC(C)(C)OOC(=O)c1ccccc1,inactive,
CN(C)N=O,,8.56
O=c1[nH]c2ccccc2c(=O)o1,inactive,
CCc1cccc(C)c1N(C(=O)CCl)C(C)COC (stereo not given),inactive,
O=S(=O)(c1ccc(O)cc1)c1ccc(O)cc1,inactive,
COC(=O)NC(=S)Nc1ccccc1NC(=S)NC(=O)OC,inactive,
BrCCBr,inactive,
